A number with no mark means an inactive call. The list shows a part of the results. Activity calls are given as the source filed them. Unless noted, no stated cut-off is given here; in the data, active means inhibition above about 30%; inactive means the rest.
How the values were obtained:
[1] = target: Nuclear receptor coactivator 3 (Homo sapiens) (UniProt Q9Y6Q9); test: SRC3 coactivator transcriptional activity inhibitors, confirmation, cell-based, luminescence, quadruplicate (AID 588792;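 active means mean inhibition over 43.08%, the solvent-only control mean plus 3 SD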;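 further: 0% = DMSO treated cells and 100% = gossypol at 36 µM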); settings: HEK293 GAL4-SRC3 luciferase reporter, at 3.6 µM, hits give high values
Sequence of Nuclear receptor coactivator 3 (Homo sapiens) (Q9Y6Q9 whole entry, looked up, the tested form may be a part): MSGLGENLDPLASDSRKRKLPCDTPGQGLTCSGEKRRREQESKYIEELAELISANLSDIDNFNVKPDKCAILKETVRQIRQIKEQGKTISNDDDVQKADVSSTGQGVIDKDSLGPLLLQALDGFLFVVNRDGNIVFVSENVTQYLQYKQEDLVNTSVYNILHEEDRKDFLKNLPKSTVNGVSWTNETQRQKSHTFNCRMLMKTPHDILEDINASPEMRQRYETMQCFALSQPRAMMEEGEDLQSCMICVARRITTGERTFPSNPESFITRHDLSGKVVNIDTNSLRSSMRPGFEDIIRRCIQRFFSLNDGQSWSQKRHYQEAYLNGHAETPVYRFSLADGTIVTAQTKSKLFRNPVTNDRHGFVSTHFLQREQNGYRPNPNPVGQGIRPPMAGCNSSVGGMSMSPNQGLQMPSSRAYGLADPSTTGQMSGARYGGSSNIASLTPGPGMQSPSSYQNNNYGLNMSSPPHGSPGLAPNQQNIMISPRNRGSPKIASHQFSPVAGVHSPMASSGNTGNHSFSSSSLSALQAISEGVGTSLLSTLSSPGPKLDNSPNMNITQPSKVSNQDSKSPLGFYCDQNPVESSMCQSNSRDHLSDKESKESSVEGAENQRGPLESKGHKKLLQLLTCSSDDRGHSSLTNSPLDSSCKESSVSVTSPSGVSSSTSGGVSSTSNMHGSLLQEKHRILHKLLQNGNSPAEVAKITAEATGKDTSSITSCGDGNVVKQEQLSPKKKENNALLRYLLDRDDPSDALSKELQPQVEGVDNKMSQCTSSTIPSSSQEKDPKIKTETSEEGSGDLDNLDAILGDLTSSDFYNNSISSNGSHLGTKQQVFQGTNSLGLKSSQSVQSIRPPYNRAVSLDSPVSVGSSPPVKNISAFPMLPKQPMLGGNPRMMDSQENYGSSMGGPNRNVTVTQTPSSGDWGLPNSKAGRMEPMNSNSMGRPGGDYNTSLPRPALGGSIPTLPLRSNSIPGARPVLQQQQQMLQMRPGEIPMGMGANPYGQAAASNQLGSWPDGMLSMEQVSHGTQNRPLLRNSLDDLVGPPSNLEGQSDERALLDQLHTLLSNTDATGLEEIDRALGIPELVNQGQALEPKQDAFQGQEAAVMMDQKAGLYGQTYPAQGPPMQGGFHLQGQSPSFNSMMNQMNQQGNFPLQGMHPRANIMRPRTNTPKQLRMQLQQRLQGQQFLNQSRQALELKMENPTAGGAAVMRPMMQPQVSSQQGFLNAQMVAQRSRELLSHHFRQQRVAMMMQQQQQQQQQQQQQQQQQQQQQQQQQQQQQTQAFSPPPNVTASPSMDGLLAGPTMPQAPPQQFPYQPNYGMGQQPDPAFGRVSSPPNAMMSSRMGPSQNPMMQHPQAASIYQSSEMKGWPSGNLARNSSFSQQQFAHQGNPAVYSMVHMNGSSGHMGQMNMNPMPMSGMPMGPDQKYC

[2] = tested on: transactivating tegument protein VP16 (Human herpesvirus 1), Gal4-VP16 luciferase reporter; test: VP16 transactivation inhibitors, counter-screen for SRC3 inhibitor project, cell-based, luminescence, high throughput (AID 588794); settings: mammalian cells, VP16-driven luciferase reporter luminescence; at 3.6 µM; hits give high values
[3] = StAR promoter reporter inhibitors, counter-screen for LRH-1 inverse agonist project, cell-based, luminescence, high throughput (AID 651611; in the data active means inhibition above about 28%); settings: StAR promoter luciferase reporter counterscreen, at 3.6 µM, hits give high values
[4] = target: Nuclear receptor subfamily 5 group A member 2 (Homo sapiens) (UniProt O00482); test: LRH-1 (NR5A2) inverse agonists, retest, confirmation, cell-based, luminescence (AID 651613; in the data active means inhibition above about 42%;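 further: HEK293T cells co-transfected with LRH-1 and StAR promoter luciferase reporter; 0% = vehicle wells and 100% = parental cells lacking receptor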); settings: cell-based LRH-1 luciferase reporter, inverse agonism; at 3.6 µM; hits give high values
Sequence of Nuclear receptor subfamily 5 group A member 2 (Homo sapiens) (O00482 whole entry, looked up): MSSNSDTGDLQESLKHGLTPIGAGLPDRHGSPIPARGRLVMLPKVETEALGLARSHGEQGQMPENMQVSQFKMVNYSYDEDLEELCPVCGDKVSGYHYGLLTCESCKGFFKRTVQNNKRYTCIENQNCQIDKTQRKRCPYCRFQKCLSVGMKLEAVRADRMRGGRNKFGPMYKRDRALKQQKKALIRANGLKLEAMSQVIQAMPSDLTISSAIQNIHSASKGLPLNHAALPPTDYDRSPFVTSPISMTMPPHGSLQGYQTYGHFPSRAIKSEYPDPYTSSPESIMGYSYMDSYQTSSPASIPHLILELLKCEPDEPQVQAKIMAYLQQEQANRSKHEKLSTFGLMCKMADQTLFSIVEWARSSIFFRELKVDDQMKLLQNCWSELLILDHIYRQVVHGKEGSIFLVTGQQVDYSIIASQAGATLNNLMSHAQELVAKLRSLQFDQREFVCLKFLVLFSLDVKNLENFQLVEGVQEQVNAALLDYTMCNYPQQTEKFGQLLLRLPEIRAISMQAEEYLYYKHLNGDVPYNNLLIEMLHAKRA

[5] = target: Steroidogenic factor 1 (Homo sapiens) (UniProt Q13285); test: SF1 (NR5A1) inverse agonists, counter-screen for LRH-1 inverse agonist project, cell-based, luminescence, high throughput (AID 651614; in the data active means inhibition above about 44%;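 further: cells cotransfected with StAR promoter reporter and SF1 expression vector; 0% = vehicle on cells with receptor and 100% = vehicle on cells lacking receptor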); settings: cell-based SF1 luciferase reporter, at 3.6 µM, hits give high values
Sequence of Steroidogenic factor 1 (Homo sapiens) (Q13285 whole entry, looked up, the tested form may be a part): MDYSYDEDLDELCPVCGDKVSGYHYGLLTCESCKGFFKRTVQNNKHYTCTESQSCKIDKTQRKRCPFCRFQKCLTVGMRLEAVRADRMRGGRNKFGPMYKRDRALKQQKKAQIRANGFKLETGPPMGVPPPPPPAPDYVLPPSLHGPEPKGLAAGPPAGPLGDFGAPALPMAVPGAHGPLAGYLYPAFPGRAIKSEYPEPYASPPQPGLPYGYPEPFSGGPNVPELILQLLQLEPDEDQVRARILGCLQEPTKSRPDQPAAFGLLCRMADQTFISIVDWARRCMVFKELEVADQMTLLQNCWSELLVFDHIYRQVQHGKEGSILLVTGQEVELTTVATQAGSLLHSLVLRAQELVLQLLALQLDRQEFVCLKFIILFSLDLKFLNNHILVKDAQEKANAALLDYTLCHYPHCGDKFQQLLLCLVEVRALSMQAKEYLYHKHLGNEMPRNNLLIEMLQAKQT

[6] = VP16 transactivation reporter inhibitors, counter-screen for LRH-1 inverse agonist project, cell-based, luminescence, high throughput (AID 651615; in the data active means inhibition above about 33%); settings: Gal4-VP16 luciferase reporter cells, at 3.6 µM, hits give high values
[7] = target: Nuclear receptor coactivator 1 (Homo sapiens) (UniProt Q15788); test: SRC1 coactivator transcriptional activity inhibitors, confirmation, cell-based, luminescence, quadruplicate (AID 588820;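 active means mean inhibition above 46.68%, the untreated control wells mean plus 3 SD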;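 further: 0% = DMSO wells and 100% = gossypol 36 µM treated wells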); settings: HEK293 GAL4-SRC1 luciferase reporter, at 3.6 µM, hits give high values
Sequence of Nuclear receptor coactivator 1 (Homo sapiens) (Q15788 whole entry, looked up, the tested form may be a part): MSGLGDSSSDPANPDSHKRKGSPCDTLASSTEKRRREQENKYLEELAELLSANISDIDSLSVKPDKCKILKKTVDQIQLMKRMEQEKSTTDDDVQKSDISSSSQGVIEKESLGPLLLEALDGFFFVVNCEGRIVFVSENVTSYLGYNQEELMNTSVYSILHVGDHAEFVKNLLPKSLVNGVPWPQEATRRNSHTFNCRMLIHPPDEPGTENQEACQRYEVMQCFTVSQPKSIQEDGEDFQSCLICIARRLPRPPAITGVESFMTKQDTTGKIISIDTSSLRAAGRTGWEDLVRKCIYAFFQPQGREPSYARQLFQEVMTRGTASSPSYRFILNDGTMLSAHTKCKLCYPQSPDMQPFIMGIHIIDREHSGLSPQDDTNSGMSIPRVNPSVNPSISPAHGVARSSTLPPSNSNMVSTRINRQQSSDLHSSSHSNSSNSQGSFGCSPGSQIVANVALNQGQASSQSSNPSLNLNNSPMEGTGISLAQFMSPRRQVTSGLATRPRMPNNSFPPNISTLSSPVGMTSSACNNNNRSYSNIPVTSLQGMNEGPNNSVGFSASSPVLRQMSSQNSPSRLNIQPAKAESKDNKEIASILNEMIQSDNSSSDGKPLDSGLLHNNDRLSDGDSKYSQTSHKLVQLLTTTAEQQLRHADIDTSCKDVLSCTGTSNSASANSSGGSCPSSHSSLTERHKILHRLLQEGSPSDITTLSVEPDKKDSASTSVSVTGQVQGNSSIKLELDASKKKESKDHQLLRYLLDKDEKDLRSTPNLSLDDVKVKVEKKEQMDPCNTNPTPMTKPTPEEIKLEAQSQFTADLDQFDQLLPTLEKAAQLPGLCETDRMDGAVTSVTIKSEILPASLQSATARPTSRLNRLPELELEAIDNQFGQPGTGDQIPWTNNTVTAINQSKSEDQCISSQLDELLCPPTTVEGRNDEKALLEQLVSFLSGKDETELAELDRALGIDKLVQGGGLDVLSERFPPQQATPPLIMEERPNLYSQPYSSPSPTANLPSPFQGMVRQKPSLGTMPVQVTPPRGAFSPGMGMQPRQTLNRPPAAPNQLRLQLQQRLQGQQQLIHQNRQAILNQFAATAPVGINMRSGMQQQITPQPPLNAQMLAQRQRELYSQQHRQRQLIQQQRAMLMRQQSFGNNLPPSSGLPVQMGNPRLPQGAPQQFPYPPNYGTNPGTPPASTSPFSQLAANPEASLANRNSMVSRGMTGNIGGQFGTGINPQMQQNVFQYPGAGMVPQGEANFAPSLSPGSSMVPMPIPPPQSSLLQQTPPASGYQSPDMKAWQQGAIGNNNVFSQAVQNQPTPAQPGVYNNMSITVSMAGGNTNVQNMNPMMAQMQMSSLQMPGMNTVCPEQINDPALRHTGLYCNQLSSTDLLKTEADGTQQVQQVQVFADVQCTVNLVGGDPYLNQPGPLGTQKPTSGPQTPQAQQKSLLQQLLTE

[8] = VP16 transactivation inhibitors, counter-screen for SRC1 inhibitor project, cell-based, luminescence, high throughput (AID 588824; in the data active means inhibition above about 25%); settings: cell-based VP16 transactivation luciferase luminescence; at 3.6 µM; hits give high values
[9] = Gal4-VP16 luciferase reporter inhibitors, counter-screen for COUP-TFII antagonist project, cell-based, luminescence, HEK293 (AID 687007; in the data active means inhibition above about 13%); settings: at 8.5 µM, hits give high values
[10] = target: COUP transcription factor 2 (Homo sapiens) (UniProt P24468); test: NR2F2 transcriptional activity inhibitors, confirmation, cell-based, luciferase reporter, HEK293, triplicate (AID 687008;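 active means mean inhibition over three repeats above a set limit taken from the earlier primary screen, cut at about 38% in these data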;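 further: 100% = cells given the luciferase reporter alone without the COUP-TF2 vector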); settings: HEK293 NGFI-A luciferase reporter, luminescence; at 8.5 µM; hits give high values
Sequence of COUP transcription factor 2 (Homo sapiens) (P24468 whole entry, looked up): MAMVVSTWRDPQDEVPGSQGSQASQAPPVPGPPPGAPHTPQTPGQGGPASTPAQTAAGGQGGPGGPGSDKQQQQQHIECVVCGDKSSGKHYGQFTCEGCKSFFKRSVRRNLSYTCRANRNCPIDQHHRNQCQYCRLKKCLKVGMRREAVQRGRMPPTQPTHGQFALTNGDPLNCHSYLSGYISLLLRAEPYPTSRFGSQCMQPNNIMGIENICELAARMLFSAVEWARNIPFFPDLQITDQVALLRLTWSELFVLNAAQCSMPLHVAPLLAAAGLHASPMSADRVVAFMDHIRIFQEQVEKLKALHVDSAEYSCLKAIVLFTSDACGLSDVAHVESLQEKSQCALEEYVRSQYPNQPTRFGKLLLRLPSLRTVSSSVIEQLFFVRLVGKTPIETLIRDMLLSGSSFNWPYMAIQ

[11] = tested on: transactivating tegument protein VP16 (Human herpesvirus 1); test: VP16 transactivation reporter inhibitors, counter-screen for SRC2 inhibitor project, cell-based, luminescence, single concentration (AID 652007; in the data active means inhibition above about 36%); settings: cell-based VP16 transactivation luciferase reporter, at 8.9 µM, hits give high values
[12] = target: Nuclear receptor coactivator 2 (Homo sapiens) (UniProt Q15596); test: SRC2 coactivator transcriptional activity inhibitors, confirmation, cell-based, luminescence, HEK293, triplicate (AID 652008;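 active means mean inhibition above 46.5%, the solvent-only control mean plus 3 SD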;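 further: 0% = DMSO-treated cells and 100% = Gossypol at 36 µM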); settings: HEK293 GAL4-SRC2 luciferase reporter, at 8.9 µM, hits give high values

Row | Structure (SMILES) | inhibition [1] | inhibition [2] | inhibition [3] | inhibition [4] | inhibition [5] | inhibition [6] | inhibition [7] | inhibition [8] | inhibition [9] | inhibition [10] | inhibition [11] | inhibition [12]
1 | Clc1ccc(C2=Nn3c(nnc3-c3n[nH]c4c3CCC4)SC2)cc1 | 28.4% | -31.7% | 61.5% (active) | 46.5% (active) | 66.8% (active) | -54.9% |  |  |  |  |  | 
2 | O=c1oc2ccccc2cc1-c1cn(-c2ccccc2)c(=S)[nH]1 | 11% | 23.1% |  |  |  |  | -68.1% | -22.7% | 46.9% (active) | 60.8% (active) |  | 
3 | Cc1ccc(OCCN2CCN(c3ncnc4sc(C)c(C)c34)CC2)cc1 | 4.63% | 39.1% (active) | 34.8% (active) | 56.1% (active) | 61.3% (active) | 53.9% (active) |  |  |  |  |  | 
4 | CC[C@@H](C(=O)[C@@H](C)[C@@H](O)[C@H](C)CCc1ccc(C)c(O)c1C(=O)O)[C@H]1O[C@](CC)([C@H]2CC[C@](O)(CC)[C@H](C)O2)C[C@@H]1C | 26.4% | 58% (active) | 60.5% (active) | 51.9% (active) | 61.2% (active) | 60% (active) |  |  |  |  |  | 
5 | N=c1c2c(n(Cc3ccccc3)c3c1CCC3)CCC2 | 19.5% | 44.1% (active) | 37.3% (active) | 79.2% (active) | 72.9% (active) | 62.4% (active) |  |  |  |  |  | 
6 | c1ccc(CCNc2nc(-c3ccccn3)nc3ccccc23)cc1 | 22.7% | 41% (active) | 58.5% (active) | 91.9% (active) | 82.7% (active) | 69.1% (active) |  |  |  |  |  | 
7 | CCCOc1ccc(Br)cc1CSC(=N)N | 17.9% | 33.3% (active) | 9.34% | 102% (active) | 53.8% (active) | 83.7% (active) |  |  |  |  |  | 
8 | COc1cc(/C=N/NC(N)=S)cc(Br)c1OCc1ccccc1F | 54.7% (active) | 14.2% | 33.5% (active) | 74.1% (active) | 70.8% (active) | 40.5% (active) |  |  |  |  |  | 
9 | Cc1ccc(NC2=C(N3CCCCC3)C(=O)c3ccccc3C2=O)cc1 | -30.8% | -15% | -37.9% | 12.3% | -5.93% | -11.3% |  |  |  |  |  | 
10 | Cc1ccc(C(=O)C[n+]2cc(-c3ccc(C)cc3)n3c2CCCCC3)cc1 | 25.2% | 53.5% (active) | 38% (active) | 80.2% (active) | 75.7% (active) | 70.4% (active) |  |  |  |  |  | 
11 | O=C(N/N=C/c1c(O)ccc2ccccc12)c1[nH]ncc1Br | 58.8% (active) | 53.9% (active) | 77.2% (active) | 95.8% (active) | 83.8% (active) | 73.6% (active) |  |  |  |  |  | 
12 | CCC1C/C(=C\c2cccnc2)C(=O)/C(=C/c2cccnc2)C1 (stereo not drawn) | 15.6% | 78.6% (active) | 60.2% (active) | 103% (active) | 97.7% (active) | 90.7% (active) |  |  |  |  |  | 
13 | CCCCC(=O)NC(c1ccc(OC)cc1)c1ccc2cccnc2c1O (stereo not drawn) | 28.5% | 14.8% | 8.78% | 17.3% | 18.6% | 27% |  |  |  |  |  | 
14 | Cc1cc(C(=O)COC(=O)C2CC2)c(C)n1-c1ccc(F)cc1 | 4.63% | 5.67% |  |  |  |  | -12.9% | -14.9% | -16.4% | 30.3% | 1.88% | 20.3%
15 | Cc1ccc(NC(=O)c2cc(Cl)ccc2[N+](=O)[O-])cc1C | 27.3% | 18.5% | 16.6% | 36.5% | 34.6% | 19.6% |  |  |  |  |  | 
16 | CC(=O)c1c(C)[nH]c(C(=O)OCC(=O)Nc2ccc(Cl)cc2[N+](=O)[O-])c1C | 9.25% | 38% (active) | 22% | 59.6% (active) | 62.2% (active) | 54.5% (active) |  |  |  |  |  | 
17 | CCOC(=O)C1=Nc2ccccc2C1=[N+]=[N-] | 35.7% | 46% (active) | 14.1% | 53.3% (active) | 45.2% (active) | 53.2% (active) |  |  |  |  |  | 
18 | CC(C)(C)c1ccc(C2CC2C(=O)N/N=C\c2ccc[nH]2)cc1 (stereo not drawn) | 39.8% | 81.5% (active) | 80.9% (active) | 105% (active) | 92% (active) | 87.4% (active) |  |  |  |  |  | 
19 | CCN1/C(=C\c2ccc3cc(C)ccc3[n+]2CC)Sc2cc(C)c(C)cc21 | 34.9% | 57.5% (active) | 32.8% (active) | 82.5% (active) | 72.8% (active) | 65.6% (active) |  |  |  |  |  | 
20 | Cc1nnsc1S(=O)c1ccc(Cl)c(Cl)c1 (stereo not drawn) | 34.3% | 9.36% | 25.5% | 64.4% (active) | 66.4% (active) | 20.8% |  |  |  |  |  | 
21 | CCC(C)Nc1nc(-c2ccccn2)nc2ccccc12 (stereo not drawn) | 3.88% | 11.9% | 45.6% (active) | 67.2% (active) | 78.3% (active) | 42.9% (active) |  |  |  |  |  | 

Reference: PubChem BioAssay
